Test results from the supplement of paper PMC11732987, “Enantioselective OTUD7B fragment discovery through chemoproteomics screening and high-throughput optimisation” (Communications Chemistry, 2025).

Legend:
Test in all cases: log2 ratio of Biotin-Ahx-Ub-VS probe labelling (fragment/DMSO); higher = less target engagement (more negative = stronger competition), active = hit call of the paper (q ≤ 0.05, log2 ratio ≤ -1)
Details in all cases: compound concentration: 200 uM; treatment time: 3 h
USP34 = USP34 (UniProt Q70CQ2)
Chain of USP34 (Q70CQ2 whole entry, the tested form may be a part): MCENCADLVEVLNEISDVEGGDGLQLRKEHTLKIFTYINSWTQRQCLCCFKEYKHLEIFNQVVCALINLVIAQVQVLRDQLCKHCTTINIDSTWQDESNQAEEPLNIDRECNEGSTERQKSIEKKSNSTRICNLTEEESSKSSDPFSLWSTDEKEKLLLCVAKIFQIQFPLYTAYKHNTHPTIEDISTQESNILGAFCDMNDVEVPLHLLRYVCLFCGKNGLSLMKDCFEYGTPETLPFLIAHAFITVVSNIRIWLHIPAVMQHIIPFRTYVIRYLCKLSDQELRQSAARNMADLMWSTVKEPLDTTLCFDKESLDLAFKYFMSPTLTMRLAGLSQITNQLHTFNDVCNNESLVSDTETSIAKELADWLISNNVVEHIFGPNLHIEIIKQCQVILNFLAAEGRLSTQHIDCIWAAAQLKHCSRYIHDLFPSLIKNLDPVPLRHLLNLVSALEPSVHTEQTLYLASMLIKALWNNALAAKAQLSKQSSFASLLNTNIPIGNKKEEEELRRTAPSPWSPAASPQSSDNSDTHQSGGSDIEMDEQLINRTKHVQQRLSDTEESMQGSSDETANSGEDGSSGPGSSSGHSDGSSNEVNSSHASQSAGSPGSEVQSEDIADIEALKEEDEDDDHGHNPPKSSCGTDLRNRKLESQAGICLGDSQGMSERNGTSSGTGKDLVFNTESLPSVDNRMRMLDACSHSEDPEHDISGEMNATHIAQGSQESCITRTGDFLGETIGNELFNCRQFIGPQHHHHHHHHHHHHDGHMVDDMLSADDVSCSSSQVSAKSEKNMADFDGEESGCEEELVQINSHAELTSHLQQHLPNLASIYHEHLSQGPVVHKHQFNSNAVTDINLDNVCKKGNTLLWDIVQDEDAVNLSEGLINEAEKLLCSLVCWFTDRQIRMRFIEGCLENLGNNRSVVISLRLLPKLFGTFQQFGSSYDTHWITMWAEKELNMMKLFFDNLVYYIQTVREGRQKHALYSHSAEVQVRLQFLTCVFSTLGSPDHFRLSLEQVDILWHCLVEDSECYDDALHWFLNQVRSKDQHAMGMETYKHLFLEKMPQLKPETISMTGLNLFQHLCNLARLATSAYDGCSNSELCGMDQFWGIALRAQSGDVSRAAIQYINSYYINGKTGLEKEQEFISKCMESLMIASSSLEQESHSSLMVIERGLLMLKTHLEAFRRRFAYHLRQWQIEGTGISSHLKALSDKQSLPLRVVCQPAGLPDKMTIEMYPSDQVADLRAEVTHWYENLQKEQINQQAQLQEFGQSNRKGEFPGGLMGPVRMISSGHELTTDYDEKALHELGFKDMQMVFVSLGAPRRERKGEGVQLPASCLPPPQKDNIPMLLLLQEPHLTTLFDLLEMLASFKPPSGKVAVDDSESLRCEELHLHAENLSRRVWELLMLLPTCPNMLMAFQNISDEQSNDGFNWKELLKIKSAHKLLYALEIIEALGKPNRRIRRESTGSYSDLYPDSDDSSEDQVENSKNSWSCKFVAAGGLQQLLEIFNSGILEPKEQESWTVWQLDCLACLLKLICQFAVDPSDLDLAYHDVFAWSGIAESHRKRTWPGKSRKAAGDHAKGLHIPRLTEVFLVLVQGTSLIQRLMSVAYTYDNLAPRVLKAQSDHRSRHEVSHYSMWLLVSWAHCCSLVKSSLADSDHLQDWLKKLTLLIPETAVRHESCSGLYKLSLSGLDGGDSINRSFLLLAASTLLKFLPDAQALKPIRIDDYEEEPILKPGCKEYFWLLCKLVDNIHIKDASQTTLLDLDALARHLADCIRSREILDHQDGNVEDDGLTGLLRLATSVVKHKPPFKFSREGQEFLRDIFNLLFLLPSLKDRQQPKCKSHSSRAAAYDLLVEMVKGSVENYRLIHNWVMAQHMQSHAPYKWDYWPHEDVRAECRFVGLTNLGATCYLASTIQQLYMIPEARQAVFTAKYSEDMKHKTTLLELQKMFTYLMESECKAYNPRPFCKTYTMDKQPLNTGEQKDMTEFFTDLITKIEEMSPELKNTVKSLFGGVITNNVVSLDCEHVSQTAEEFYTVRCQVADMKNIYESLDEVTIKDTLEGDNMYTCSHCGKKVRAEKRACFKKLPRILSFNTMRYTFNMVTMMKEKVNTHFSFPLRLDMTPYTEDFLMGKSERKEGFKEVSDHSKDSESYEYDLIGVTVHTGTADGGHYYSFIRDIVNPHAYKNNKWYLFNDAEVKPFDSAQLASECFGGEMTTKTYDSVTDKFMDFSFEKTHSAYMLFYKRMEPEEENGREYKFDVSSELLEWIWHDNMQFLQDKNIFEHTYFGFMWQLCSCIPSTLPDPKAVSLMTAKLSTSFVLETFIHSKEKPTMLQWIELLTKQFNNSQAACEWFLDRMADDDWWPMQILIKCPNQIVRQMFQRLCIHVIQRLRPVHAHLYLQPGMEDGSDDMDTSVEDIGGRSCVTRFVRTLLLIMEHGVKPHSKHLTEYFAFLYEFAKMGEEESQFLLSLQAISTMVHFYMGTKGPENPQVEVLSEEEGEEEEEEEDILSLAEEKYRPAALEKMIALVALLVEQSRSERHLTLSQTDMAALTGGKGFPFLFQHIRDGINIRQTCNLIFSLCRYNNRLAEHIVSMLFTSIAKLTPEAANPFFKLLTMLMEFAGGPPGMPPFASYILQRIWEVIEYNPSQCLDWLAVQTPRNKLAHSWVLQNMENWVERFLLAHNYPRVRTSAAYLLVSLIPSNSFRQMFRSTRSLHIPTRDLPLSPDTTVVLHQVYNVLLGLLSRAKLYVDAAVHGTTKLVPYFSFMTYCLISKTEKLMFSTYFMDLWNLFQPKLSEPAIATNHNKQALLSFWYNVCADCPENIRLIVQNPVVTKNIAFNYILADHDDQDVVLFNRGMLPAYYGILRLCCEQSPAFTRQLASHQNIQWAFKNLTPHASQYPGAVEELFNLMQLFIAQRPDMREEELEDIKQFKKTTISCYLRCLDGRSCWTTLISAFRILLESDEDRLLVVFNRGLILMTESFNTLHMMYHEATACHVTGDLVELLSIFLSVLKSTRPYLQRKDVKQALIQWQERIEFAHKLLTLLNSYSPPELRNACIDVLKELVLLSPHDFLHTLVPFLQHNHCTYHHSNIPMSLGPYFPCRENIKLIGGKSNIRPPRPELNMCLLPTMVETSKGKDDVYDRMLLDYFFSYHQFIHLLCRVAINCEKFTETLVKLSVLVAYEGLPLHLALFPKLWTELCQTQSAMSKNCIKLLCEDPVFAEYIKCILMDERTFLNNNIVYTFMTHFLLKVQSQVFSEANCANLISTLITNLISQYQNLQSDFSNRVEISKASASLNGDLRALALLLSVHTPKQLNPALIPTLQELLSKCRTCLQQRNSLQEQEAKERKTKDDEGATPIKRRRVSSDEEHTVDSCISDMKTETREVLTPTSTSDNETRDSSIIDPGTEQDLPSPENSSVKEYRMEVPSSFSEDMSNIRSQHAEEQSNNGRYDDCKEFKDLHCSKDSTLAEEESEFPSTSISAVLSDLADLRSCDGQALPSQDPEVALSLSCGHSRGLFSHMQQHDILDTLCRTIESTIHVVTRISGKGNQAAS
Procedure, shortened: (§1)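 Average log2 ratios of fragment over vehicle were obtained by unpaired t-test from global-median-normalised Spectronaut label-free quantities. Proteins with ≥2 unique peptides were included. HEK293T lysate (495 µg per sample) was treated in triplicate with fragment at 200 µM or vehicle for 3 h, then with Biotin-Ahx-Ub-VS at 0.5 µM final for 1 h, and labelled DUBs were NeutrAvidin-enriched and run by diaPASEF LC-MS/MS.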

USP36 = molecular target: T1, USP36 (UniProt Q9P275)
T1 sequence (whole entry): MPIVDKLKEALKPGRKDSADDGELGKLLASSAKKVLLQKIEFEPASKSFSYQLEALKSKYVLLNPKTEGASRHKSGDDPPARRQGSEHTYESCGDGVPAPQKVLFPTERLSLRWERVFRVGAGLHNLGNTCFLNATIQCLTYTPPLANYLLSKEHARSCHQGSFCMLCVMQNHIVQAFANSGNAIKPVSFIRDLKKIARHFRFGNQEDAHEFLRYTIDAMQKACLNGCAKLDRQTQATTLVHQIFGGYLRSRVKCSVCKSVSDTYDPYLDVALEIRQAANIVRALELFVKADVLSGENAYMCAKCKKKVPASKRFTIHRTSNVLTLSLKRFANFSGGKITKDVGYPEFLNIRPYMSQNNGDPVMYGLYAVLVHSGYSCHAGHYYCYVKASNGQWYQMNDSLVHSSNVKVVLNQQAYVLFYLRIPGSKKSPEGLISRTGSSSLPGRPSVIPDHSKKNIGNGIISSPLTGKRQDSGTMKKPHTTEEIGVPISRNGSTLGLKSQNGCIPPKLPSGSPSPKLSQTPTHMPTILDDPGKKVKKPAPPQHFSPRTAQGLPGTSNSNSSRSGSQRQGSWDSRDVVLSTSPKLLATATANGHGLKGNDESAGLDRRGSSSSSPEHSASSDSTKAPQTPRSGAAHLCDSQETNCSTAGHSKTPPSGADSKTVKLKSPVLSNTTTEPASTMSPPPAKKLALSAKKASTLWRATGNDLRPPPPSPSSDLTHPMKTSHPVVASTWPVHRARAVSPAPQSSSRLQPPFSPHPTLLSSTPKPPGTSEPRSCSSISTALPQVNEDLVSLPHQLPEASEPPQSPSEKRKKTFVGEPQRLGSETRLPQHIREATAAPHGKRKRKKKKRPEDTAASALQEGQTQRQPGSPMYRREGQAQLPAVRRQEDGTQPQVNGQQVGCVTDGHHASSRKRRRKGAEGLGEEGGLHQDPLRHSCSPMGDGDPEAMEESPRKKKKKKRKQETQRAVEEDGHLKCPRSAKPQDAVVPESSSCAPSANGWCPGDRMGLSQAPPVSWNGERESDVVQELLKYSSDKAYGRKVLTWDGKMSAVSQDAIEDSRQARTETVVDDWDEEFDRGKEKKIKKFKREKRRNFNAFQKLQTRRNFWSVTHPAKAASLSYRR
Procedure, shortened: as §1

USP38 = molecular target: T2, USP38 (UniProt Q8NB14)
T2 sequence (whole entry): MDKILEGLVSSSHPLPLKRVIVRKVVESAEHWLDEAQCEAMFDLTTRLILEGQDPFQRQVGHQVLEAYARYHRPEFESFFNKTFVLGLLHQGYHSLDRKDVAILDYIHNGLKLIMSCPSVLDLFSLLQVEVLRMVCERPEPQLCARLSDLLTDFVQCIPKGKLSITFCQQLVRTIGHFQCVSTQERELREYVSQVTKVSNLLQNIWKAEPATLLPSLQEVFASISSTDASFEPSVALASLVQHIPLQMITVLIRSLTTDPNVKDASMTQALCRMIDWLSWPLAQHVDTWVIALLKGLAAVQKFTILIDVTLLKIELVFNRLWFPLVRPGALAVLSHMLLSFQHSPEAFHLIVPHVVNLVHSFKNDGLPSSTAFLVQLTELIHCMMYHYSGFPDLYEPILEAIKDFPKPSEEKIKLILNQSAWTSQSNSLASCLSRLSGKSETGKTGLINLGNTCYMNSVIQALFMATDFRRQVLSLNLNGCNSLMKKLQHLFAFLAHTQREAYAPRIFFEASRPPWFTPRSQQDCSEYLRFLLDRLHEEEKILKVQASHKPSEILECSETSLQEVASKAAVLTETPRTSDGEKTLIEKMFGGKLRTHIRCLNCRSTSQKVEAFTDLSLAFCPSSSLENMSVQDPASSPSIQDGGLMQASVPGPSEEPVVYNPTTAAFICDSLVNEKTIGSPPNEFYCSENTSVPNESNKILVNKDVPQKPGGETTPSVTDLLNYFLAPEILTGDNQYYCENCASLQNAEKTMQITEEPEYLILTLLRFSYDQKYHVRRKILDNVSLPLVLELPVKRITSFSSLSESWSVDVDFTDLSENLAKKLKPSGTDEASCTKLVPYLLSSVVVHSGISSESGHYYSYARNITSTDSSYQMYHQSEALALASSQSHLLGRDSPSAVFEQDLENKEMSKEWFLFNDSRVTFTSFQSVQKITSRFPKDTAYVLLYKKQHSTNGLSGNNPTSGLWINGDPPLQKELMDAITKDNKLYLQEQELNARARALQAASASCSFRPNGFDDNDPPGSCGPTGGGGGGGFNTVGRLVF
Procedure, shortened: as §1

USP39 = molecular target: T3, USP39 (UniProt Q53GS9)
T3 sequence (whole entry): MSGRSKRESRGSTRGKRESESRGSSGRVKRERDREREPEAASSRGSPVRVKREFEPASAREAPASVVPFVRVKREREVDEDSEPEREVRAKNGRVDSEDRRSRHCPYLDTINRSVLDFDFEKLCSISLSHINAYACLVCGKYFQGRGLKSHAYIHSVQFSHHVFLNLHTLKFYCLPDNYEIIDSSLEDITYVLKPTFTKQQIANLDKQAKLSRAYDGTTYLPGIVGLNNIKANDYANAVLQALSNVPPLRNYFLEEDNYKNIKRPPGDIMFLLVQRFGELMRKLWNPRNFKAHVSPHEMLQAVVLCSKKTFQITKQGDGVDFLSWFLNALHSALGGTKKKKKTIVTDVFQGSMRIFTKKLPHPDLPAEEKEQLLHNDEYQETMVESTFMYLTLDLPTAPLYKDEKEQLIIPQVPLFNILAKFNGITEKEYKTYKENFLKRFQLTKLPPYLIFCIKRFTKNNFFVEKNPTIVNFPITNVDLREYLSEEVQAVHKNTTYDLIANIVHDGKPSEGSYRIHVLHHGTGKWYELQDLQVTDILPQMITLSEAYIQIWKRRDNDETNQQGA
Procedure, shortened: as §1

USP4 = molecular target: T4, USP4 (UniProt Q13107)
T4 sequence (whole entry): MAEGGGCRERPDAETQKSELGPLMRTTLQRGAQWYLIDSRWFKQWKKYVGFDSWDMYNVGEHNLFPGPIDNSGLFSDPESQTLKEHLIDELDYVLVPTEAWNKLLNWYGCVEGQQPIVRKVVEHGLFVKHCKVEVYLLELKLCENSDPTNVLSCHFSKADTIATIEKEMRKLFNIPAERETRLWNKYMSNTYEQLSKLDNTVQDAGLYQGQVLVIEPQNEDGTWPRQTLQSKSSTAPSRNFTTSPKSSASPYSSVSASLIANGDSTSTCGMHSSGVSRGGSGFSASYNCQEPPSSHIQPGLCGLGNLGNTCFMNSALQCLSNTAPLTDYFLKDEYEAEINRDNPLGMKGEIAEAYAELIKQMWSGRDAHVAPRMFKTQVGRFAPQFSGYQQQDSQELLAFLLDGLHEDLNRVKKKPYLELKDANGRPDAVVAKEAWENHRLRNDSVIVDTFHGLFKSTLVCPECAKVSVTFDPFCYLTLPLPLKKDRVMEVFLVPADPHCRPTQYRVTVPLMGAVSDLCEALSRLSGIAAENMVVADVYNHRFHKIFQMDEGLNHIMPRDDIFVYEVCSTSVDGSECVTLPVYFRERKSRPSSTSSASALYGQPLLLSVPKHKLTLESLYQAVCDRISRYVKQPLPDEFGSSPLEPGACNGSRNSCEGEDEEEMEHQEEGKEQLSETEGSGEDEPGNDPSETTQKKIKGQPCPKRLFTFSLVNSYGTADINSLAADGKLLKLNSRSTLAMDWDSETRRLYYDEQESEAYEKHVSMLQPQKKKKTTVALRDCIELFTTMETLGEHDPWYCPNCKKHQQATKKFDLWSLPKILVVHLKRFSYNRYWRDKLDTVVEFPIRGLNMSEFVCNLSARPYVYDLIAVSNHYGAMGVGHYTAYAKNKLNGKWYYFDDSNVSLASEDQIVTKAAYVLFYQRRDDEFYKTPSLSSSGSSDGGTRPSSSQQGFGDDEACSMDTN
Procedure, shortened: as §1

Measured: log2 ratio of Biotin-Ahx-Ub-VS probe labelling

C#Cc1cccc(NC(=O)CCl)c1
inactive: USP34 -0.135 | USP36 -0.00355 | USP38 -0.119 | USP39 0.046 | USP4 0.0482
